Source: PubChem BioAssay
Inconclusive results are not listed. Activity calls are given as the source filed them. Unless noted, no stated cut-off is given here; in the data, active means inhibition above about 30%; inactive means the rest.

How the values were obtained:
[1] = reduced viability of SK-BR-3 breast cancer cells – cell-based, 24 h, human, pilot screen (AID 572;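 active means viability at or below 10% of carrier control in both of two separate runs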;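 further: compound exposure lasted between 18 and 24 h rather than exactly 24 h; 100% = carrier-treated control wells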); settings: SK-BR-3 viability, CellTiter-Glo luminescence, at 10 µM, stronger effect = lower value
[2] = HUVEC growth inhibition – cell-based, human, primary screen (AID 575;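 active means viability at or below 30% in both replicate assays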;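 further: 100% = median of untreated cell wells with 0.1% DMSO on each plate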); settings: HUVEC proliferation, CellTiter-Glo luminescence, 72 h; at 10 µM; stronger effect = lower value
[3] = H69AR cell proliferation blockers – human, duplicate replicates, primary screen (AID 580;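 active means viability at or under a set limit in both replicates, limit being median viability minus 3 SD, cut at about 48% in these data, passing the limit was not always enough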;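 further: 100% = mean luminescence of untreated wells and 0% = no signal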); settings: H69AR lung tumor cells viability, ATP luminescence, 72 h; at 10 µM; stronger effect = lower value
[4] = MRP1 drug-resistance reversers in H69AR cells – cell-based, doxorubicin co-treatment, pilot screen (AID 601;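 active means viability loss from added drug above about 55%, and viability with drug at most 40%, in both replicates, limit read from the data, passing the limit was not always enough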); settings: CellTiter-Glo, 72 h, at 10 µM; for differential viability (reversal): stronger effect = higher value
[5] = yeast transport mutant growth inhibition pilot in 384-well plates, post-Golgi transport modulator project (AID 636; in the data active means inhibition above about 31%); settings: absorbance 615 nm, about 18 h, stronger effect = higher value
[6] = growth suppression of yeast trafficking mutant, preliminary HTS, modulators of trafficking downstream of Golgi apparatus project, 1536-format plate, OD 615 nm (AID 637); settings: yeast transport mutant growth, absorbance 615 nm, 18 h; stronger effect = higher value
[7] = S. cerevisiae growth inhibition in permissive medium (OD615), pilot counter-assay for S. cerevisiae lifespan shortening project, permissive growth control (AID 705;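 active means growth inhibition above 25% in both replicates, a cutoff set 3 SD above the mean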); settings: OD615, 24 h, at 10 µM, stronger effect = higher value
[8] = S. cerevisiae growth inhibition in restrictive medium, OD615, pilot screen, restrictive growth control, yeast lifespan reduction project (AID 706;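 active means growth inhibition above a set limit, 3 SD over mean compound inhibition, in both replicates, cut at about 43% in these data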;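 further: modified DeaD lifespan yeast strain shifted to restrictive glucose medium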); settings: OD615, 48 h, at 10 µM, stronger effect = higher value
[9] = doxorubicin toxicity protection in MRP-1 cells – H69AR cells, CellTiter-Glo, duplicate, MRP-1 activator project, pilot screen (AID 807;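 active means viability increase at or above a cutoff of the median across tested compounds plus 3 SD, cut at about 8.5% in these data, passing the limit was not always enough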;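 further: compound pretreatment 18-22 h then 72 h combined with doxorubicin; 0% = doxorubicin alone and 100% = vehicle without doxorubicin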); settings: H69AR viability with doxorubicin, CellTiter-Glo luminescence; at 10 µM; stronger effect = higher value
[10] = viability of HCT116 without oncogenic beta-catenin – human colon tumor cells, pilot screen (AID 823;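 active means cell viability at or below a set limit in both duplicate runs, the limit being the all-compound median minus 4 SD, cut at about 23% in these data, passing the limit was not always enough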;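 further: 0% = wells killed by 20 µM Hyamine and 100% = untreated DMSO cell wells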); settings: HCT116 beta-catenin knockout viability, CellTiter-Glo, 60 h; at 10 µM; stronger effect = lower value
[11] = viability of PTEN-null HCT116 cells – cell-based, HCT116 clonal line, CellTiter-Glo, pilot screen (AID 824;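 active means viability at or below 27.92% in each of two runs, the all-compound median minus 4 SD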;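 further: 0% = 20 µM Hyamine control and 100% = vehicle cell control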); settings: HCT116 PTEN-deleted viability, 60 h, at 10 µM, stronger effect = lower value
[12] = RAM pathway blockade in budding yeast – dse1pr::URA3 reporter, 5-FOA selection, pilot screen (AID 869;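 active means inhibition over a set limit, the all-compound mean plus 3 SD, in both replicate runs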;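 further: 0% = DMSO wells with no growth and 100% = 10 µM 1-NA-PP1 with full growth; RAM network block rescues cells from 5-FOA so hits raise OD615 growth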); settings: S. cerevisiae dse1pr::URA3 5-FOA growth, OD615, 2 d; at 10 µM; stronger effect = higher value; strain carries analog-sensitive mutant Cbk1 kinase
[13] = RAM signaling pathway blockade in yeast – S. cerevisiae, Pdr1DBD-CYC8 efflux-inhibited sensitized strain, primary screen (AID 1298;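 active means RAM network inhibition above 8.4% in each of two replicates, 3 SD over the compound average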;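 further: 0% = DMSO untreated cells without growth and 100% = 10 µM 1-NA-PP1 full growth; higher means more yeast growth rescued from 5-FOA killing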); settings: S. cerevisiae cbk1-as DSE1-URA3 strain, 5-FOA growth OD615, 2 d; at 50 µM; stronger effect = higher value
[14] = H69AR cells + 2 uM doxorubicin, measured here: viability with 2 uM doxorubicin, stronger effect = lower value
[15] = H69AR cells, compound alone cytotoxicity

| Structure (SMILES) | viability [1] | viability [2] | viability [3] | differential viability (reversal) ([4]; H69AR cells + 2 uM doxorubicin) | viability [4, 14] [%] | viability [4, 15] [%] | inhibition [5] | inhibition [6] | growth inhibition [7] | growth inhibition [8] | viability increase [9] | viability [10] | viability [11] | inhibition [12] | RAM network inhibition [13] |
| --- | --- | --- | --- | --- | --- | --- | --- | --- | --- | --- | --- | --- | --- | --- | --- |
| O=C(c1ccco1)c1nnn(Cc2ccccc2)c1-c1ccccc1 | 107% (inactive) | 102% (inactive) | 85.1% (inactive) | 3.42% (inactive) | 81.7 | 85.1 | -2.93% (inactive) | -4.73% (inactive) | -6.81% (inactive) | -8.41% (inactive) | -2.38% (inactive) | 93.5% (inactive) | 99.1% (inactive) | 2.21% (inactive) | -0.25% (inactive) |
| c1ccc(-c2nnc(SCc3nc4ccccc4[nH]3)o2)cc1 | 94% (inactive) | 98.9% (inactive) | 88.8% (inactive) | 2.98% (inactive) | 85.8 | 88.8 | -5.6% (inactive) | 0.91% (inactive) | 7.59% (inactive) |  | -5.05% (inactive) | 93.5% (inactive) | 88.8% (inactive) | 1.33% (inactive) | 1.69% (inactive) |
| O=C(Nc1ccc2c(c1)OCCO2)C1CCN(C(=O)c2ccc(F)cc2)CC1 | 90% (inactive) | 94.9% (inactive) | 92.5% (inactive) | 5.68% (inactive) | 86.8 | 92.5 | -4.53% (inactive) | -4.55% (inactive) | -9.55% (inactive) | -4.03% (inactive) | -3.11% (inactive) | 92.3% (inactive) | 93% (inactive) | 0.685% (inactive) | 6.28% (inactive) |
| CC(=O)Nc1nnc(SCC(=O)NCC2CCCO2)s1 (centres undefined) | 70% (inactive) | 105% (inactive) | 96.3% (inactive) | 3.56% (inactive) | 92.7 | 96.3 | 0.27% (inactive) | 7.64% (inactive) | -2.62% (inactive) | 2.21% (inactive) | -1.36% (inactive) | 100% (inactive) | 88.6% (inactive) | 0.925% (inactive) | -0.72% (inactive) |
| Brc1ccc2ncnc(Nc3ccc(N4CCOCC4)cc3)c2c1 | 86% (inactive) |  | 77.8% (inactive) | -14.1% (inactive) | 91.9 | 77.8 | -2.27% (inactive) | -4.36% (inactive) | -5.24% (inactive) | 11% (inactive) | -6.53% (inactive) | 81.9% (inactive) | 72.9% (inactive) | 1.01% (inactive) | 3.74% (inactive) |
| Cc1ccc(-c2oc3ccccc3c(=O)c2O)cc1 | 78.5% (inactive) |  | 67.8% (inactive) | -6.71% (inactive) | 74.5 | 67.8 | -3.87% (inactive) | -1.17% (inactive) | -12.1% (inactive) | -12.3% (inactive) | -5.56% (inactive) | 10.2% (active) | 11.8% (active) | 2.66% (inactive) | 0.63% (inactive) |
| Cc1ccc2c(c1)C1CCCC3C1N2CC(=O)N3Cc1ccccc1 (centres undefined) | 117% (inactive) |  | 75.5% (inactive) | -5.75% (inactive) | 81.3 | 75.5 | 0.27% (inactive) | 0.97% (inactive) | -8.15% (inactive) | -24.9% (inactive) | -0.44% (inactive) |  | 53.3% (inactive) | 2.56% (inactive) | 7.32% (inactive) |
| CCn1c(CCNC(=O)c2ccc(OC)c(OC)c2)nc2ccccc21 |  | 103% (inactive) | 83.2% (inactive) | 6.54% (inactive) | 76.6 | 83.2 | -5.92% (inactive) | -2.22% (inactive) | -10.8% (inactive) | -11.1% (inactive) | -2.22% (inactive) | 102% (inactive) | 99.2% (inactive) | 1.87% (inactive) | 4.36% (inactive) |
| CC(C(=O)Oc1ccc2c(c1)OCO2)N1C(=O)c2ccccc2C1=O (centres undefined) |  | 79.5% (inactive) | 84.3% (inactive) | -10.1% (inactive) | 94.4 | 84.3 | -1.69% (inactive) | 1.27% (inactive) | -0.745% (inactive) | 13.1% (inactive) | -1.6% (inactive) | 99.3% (inactive) | 105% (inactive) | 1.38% (inactive) | 0.12% (inactive) |
| Cc1ccc(C)c(NC(=O)C2CCC(C)(C(=O)O)C2(C)C)c1 (centres undefined) |  | 98.8% (inactive) | 97.8% (inactive) | 5.67% (inactive) | 92.1 | 97.8 | 2.08% (inactive) | -0.79% (inactive) | -12.8% (inactive) | -13.8% (inactive) | -1.13% (inactive) | 97% (inactive) | 99% (inactive) | 0.355% (inactive) | 0.93% (inactive) |
| CC(c1ccco1)N(C(=O)c1ccc(S(=O)(=O)N2CCCCC2)cc1)c1ccccn1 (centres undefined) |  | 87.5% (inactive) | 86% (inactive) | -8.22% (inactive) | 94.2 | 86 | -4.03% (inactive) | 1.27% (inactive) | -17.7% (inactive) | 2.26% (inactive) | -4.13% (inactive) | 97.4% (inactive) |  | 1.19% (inactive) | 3.18% (inactive) |
| c1ccc2c(c1)ccc1nnc(-c3ccc4c(c3)OCO4)n12 |  | 98.7% (inactive) | 96% (inactive) | 4.88% (inactive) | 91.1 | 96 | -1.82% (inactive) | 3.33% (inactive) | -7.74% (inactive) | 2.03% (inactive) | -5.23% (inactive) | 93.7% (inactive) | 90.9% (inactive) | 1.31% (inactive) | 1.81% (inactive) |
| COc1ccc(-c2nn(-c3ccccc3)cc2/C=N/n2cnnc2)cc1OC |  | 79.3% (inactive) | 79.8% (inactive) | -11.2% (inactive) | 91 | 79.8 | -6.84% (inactive) | -0.63% (inactive) | 2.04% (inactive) | 17.4% (inactive) | -4.33% (inactive) | 88% (inactive) | 84% (inactive) | -0.92% (inactive) | -1.68% (inactive) |
| O=C(CCCCCn1c(=O)[nH]c2ccsc2c1=O)N1CCCCC1 |  | 102% (inactive) | 95% (inactive) | 5.84% (inactive) | 89.2 | 95 | -2.5% (inactive) | 7.62% (inactive) | 1.02% (inactive) | -1.91% (inactive) | -1.28% (inactive) | 96.9% (inactive) | 99% (inactive) | 0.36% (inactive) | -0.43% (inactive) |
| Cc1ccc(C)c(N2C(=O)CN=C2Nc2ccccc2Cl)c1 |  | 80.1% (inactive) | 100% (inactive) | 21.3% (inactive) | 78.6 | 100 | -1.95% (inactive) | 2.54% (inactive) | -7.25% (inactive) | -0.67% (inactive) | -0.31% (inactive) | 91.5% (inactive) | 94.4% (inactive) | 0.715% (inactive) | -0.52% (inactive) |
| COC(=O)C1CCN(C(=O)CSc2nnc(-c3ccncc3)o2)CC1 |  | 101% (inactive) | 81.8% (inactive) | -7.18% (inactive) | 89 | 81.8 | 1.43% (inactive) | 19.1% (inactive) | -0.605% (inactive) | -6.21% (inactive) | 1.44% (inactive) | 102% (inactive) | 102% (inactive) | 1.91% (inactive) | -1.1% (inactive) |
| O=c1cc(-c2ccco2)oc2ccc(Cl)cc12 |  | 111% (inactive) | 98.4% (inactive) | 12.5% (inactive) | 85.9 | 98.4 | -2.6% (inactive) | 4.76% (inactive) | -19.4% (inactive) | -2.54% (inactive) | -2.08% (inactive) | 96.9% (inactive) | 98.2% (inactive) | 0.61% (inactive) | 6.02% (inactive) |
| CC(=O)Nc1nc(-c2ccccc2)nc(C)c1C(C)=O |  | 103% (inactive) | 94.4% (inactive) | 7.1% (inactive) | 87.3 | 94.4 | 0.13% (inactive) | -2.22% (inactive) | -9.85% (inactive) | -7.77% (inactive) | -0.66% (inactive) | 93.4% (inactive) | 99.5% (inactive) | 0.585% (inactive) | 5.92% (inactive) |
| O=C(COC(=O)C1(c2ccccc2F)CCCC1)NC1CCS(=O)(=O)C1 (centres undefined) |  | 118% (inactive) | 97.2% (inactive) | 3.27% (inactive) | 93.9 | 97.2 | -1.69% (inactive) | -2.06% (inactive) | 5.97% (inactive) | 2.54% (inactive) | -0.5% (inactive) | 99.4% (inactive) | 95.3% (inactive) | 0.035% (inactive) | 3.94% (inactive) |
| Cc1cc2ncn(C(=O)N3CCOCC3)c2cc1C |  | 95.4% (inactive) | 92.2% (inactive) | 7.56% (inactive) | 84.6 | 92.2 | -2.47% (inactive) | -6.03% (inactive) | 0.665% (inactive) | -2.19% (inactive) | -1.25% (inactive) | 97.3% (inactive) | 97.3% (inactive) | 1.22% (inactive) | 4.08% (inactive) |
| CCC(=O)Oc1ccc2c(C)cc(=O)oc2c1C |  | 91.1% (inactive) | 90.6% (inactive) | -11.8% (inactive) | 102 | 90.6 | 0.39% (inactive) | 9.21% (inactive) | -8.37% (inactive) | 7.31% (inactive) | -4.73% (inactive) | 102% (inactive) | 97% (inactive) | 0.15% (inactive) | 3.51% (inactive) |
| COc1ccc(C2C(C#N)=C(C)NC3=C2C(=O)CC(C)(C)C3)c(OC)c1 (centres undefined) |  | 88.9% (inactive) | 95.3% (inactive) | 23.5% (inactive) | 71.8 | 95.3 | -1.3% (inactive) | -2.7% (inactive) | -22.8% (inactive) | -14.1% (inactive) | -1.62% (inactive) | 97.6% (inactive) | 91.4% (inactive) | 0.825% (inactive) | 1.94% (inactive) |
